Laboratory results taken from PubChem BioAssay AID720580 (National Center for Advancing Translational Sciences (NCATS), 2013).
Out of some 330,000 compounds screened, about 1,500 (0.45%) were called active. Another 6% or so got no clear call; they are omitted. The full list was thinned out, with actives kept by preference. A number with no mark means an inactive call. Calls follow the shape of the full dose curve; tested in A549 cells.

experiment: qHTS for Stage-Specific Inhibitors of Vaccinia Orthopoxvirus: Venus Reporter Primary qHTS; conditions: Vaccinia virus Venus reporter expression, fluorescence; series mostly up to 36.5 µM; activity change, negative = inhibition: at the top concentration; also: nearly all actives have a fitted effect of over 30% in size
% is scaled to controls: 0 for no effect and ±100 for the full control effect; potency is read from the fitted curve at half-maximal effect.

Row | SMILES | activity change, negative = inhibition [%] | Potency
1 | COc1ccc(CS(=O)/C(Cl)=C(/Cl)C(=O)Nc2ccc(OC)nc2)cc1 (stereo unspecified) | – | 5.62 µM (active)
2 | O=C(NCc1ccccc1)C(c1ccc(F)cc1)N1CCN(C(=O)C2CCCO2)CC1 (stereo unspecified) | -11.6 | –
3 | COc1cc(OC)c2c(-c3cccc(-c4cccc(N)c4)c3)cc(=O)oc2c1 | – | 12.6 µM (active)
4 | Nc1nc(SCc2ccc([N+](=O)[O-])cc2)c2ncn(C3OC(CO)C(O)C3O)c2n1 (stereo unspecified) | -18.7 | –
5 | COc1cccc(C(O)c2nc(-c3ccc(C)c(C)c3)cs2)c1 (stereo unspecified) | -9.02 | –
6 | O=C1NC[C@H](Cc2ccc(O)cc2)N(C[C@H]2CCCN2C[C@H](Cc2ccccc2)N2C[C@H](Cc3ccccc3)N(CCc3ccccc3)C(=O)C2=O)C1=O | -2.33 | –
7 | COc1cccc(CNC(=O)[C@@H]2CCCN2C(=O)[C@@H]2CCCN2C(=O)c2ccccc2)c1 | 2.4 | –
8 | CCCNC(=O)C1(C)CCN(Cc2ccc(Cl)c(Cl)c2)C1 (stereo unspecified) | 3.72 | –
9 | S=c1[nH]c(=S)c2n[nH]nc2[nH]1 | -10.3 | –
10 | CC(=O)c1ccc(Nc2nc(C(N)c3ccccc3)cs2)cc1 (stereo unspecified) | -10.3 | –
11 | Cc1oc2c(c1C(=O)N1CCOCC1)C(=O)c1ccccc1C2=O | – | 3.16 µM (active)
12 | CSc1nc(-c2ccccc2)nc(C(Cl)Cl)n1 | – | 10 µM (active)
13 | CC1=C(C(=O)Nc2ccccc2)SCCO1 | -8.62 | –
14 | Cc1ccc(-c2nc3c(C)cc(Br)cn3c2Cc2ccccc2)cc1 | -17 | –
15 | CC(=O)c1ccc(-c2cnc3c(NC=O)cc(-c4cccc(NS(C)(=O)=O)c4)cn23)cc1 | – | 11.2 µM (active)
16 | COc1ccc(-c2c(C)cc3oc(=O)cc(-c4ccccc4)c3c2C)cc1OC | -14.3 | –
17 | O=c1[nH]c(N2CCN(Cc3ccc4c(c3)OCO4)CC2)nc2c1CCCC2 | -2.01 | –
18 | Cc1ccc(NC(=O)Nc2cccc(C(F)(F)F)c2)nc1 | -3.51 | –
19 | C#CCOCCOCCOCCNc1nc(N2CCN(C(=O)Cn3cc(CCCCN)nn3)CC2)nc(N2CCN(C(=O)[C@H](CCCCN)n3cc(CCC(=O)O)nn3)CC2)n1 | -4.71 | –
20 | Cc1cc(/C=C2/SC(=O)N(CC(=O)N3CCCC3)C2=O)ccc1N1CCOCC1 | -17.6 | –
21 | CCCCCn1nnnc1C1c2ccccc2C(=O)N1Cc1ccco1 (stereo unspecified) | 0.846 | –
22 | COc1c(O)ccc2c1CN1CCc3cc4c(cc3C1C2)OCO4 (stereo unspecified) | – | 11.2 µM (active)

Row | SMILES | activity change, negative = inhibition [%] | Potency
23 | CCC(CC)C(=O)N1CCc2cc(OC)c(OC)cc2C1COc1ccc(F)cc1 (stereo unspecified) | -6.92 | –
24 | CCOc1cc(N2CCOCC2)c(OCC)cc1NC(=O)COc1cccc(Cl)c1 | -18.9 | –
25 | Nc1ncn(C2OC(CO)C(O)C2O)c(=O)n1 (stereo unspecified) | – | 10 µM (active)
26 | CC(C)Sc1nc(N)nc2c1ncn2C1OC(CO)C(O)C1O (stereo unspecified) | 2.2 | –
27 | COc1ccc(/C=C2\SC(=S)N(CCC(=O)N3CCOCC3)C2=O)cc1OC | -26.8 | –
28 | Fc1ccc(N2CCN(Cc3ccc4c(c3)OCO4)CC2)cc1 | -5.26 | –
29 | COC(=O)[C@@]12C[C@@H](CC(=O)NCc3cccc(C(F)(F)F)c3)C(=O)N(Cc3ccco3)C1=CCC(C)(C)C2 | -29.1 | –
30 | COc1ccc(OC)c(Cc2cnc3nc(N)nc(N)c3c2C)c1 | – | 1.12 µM (active)
31 | Cc1cccc(-n2c(C)cc(/C=N/NC(N)=S)c2C)c1 | -19.7 | –
32 | O=C(NC1CCCC1)C1c2ccccc2OCC(=O)N1Cc1ccccc1 (stereo unspecified) | 0.451 | –
33 | CN[C@H]1C[C@H]2c3cc(Oc4ccccc4C)ccc3CCN2C(=O)[C@H]1[C@H](C)O | -0.143 | –
34 | O=c1c(-c2cccc(Cl)c2)c[nH]n1-c1ccccc1 | -15.6 | –
35 | Cc1c(CCO)sc[n+]1CC(=O)c1ccc2ccccc2c1 | 1.96 | –
36 | CCOC(=O)c1ccn(S(=O)(=O)c2ccc(C)cc2)c1-c1ccccc1 | -2.99 | –
37 | COc1ccc(-c2ccc(C(=O)NCCN3CCOCC3)c3occc23)c(C)c1 | -23.2 | –
38 | CC(C)C[C@@H]1Cc2[nH][nH]c(=O)c2[C@H](CCc2ccccc2)O1 | -11.9 | –
39 | O=C(Nc1ccccc1Cl)O/N=C(/c1ccccc1)c1ccccn1 | -8.43 | –
40 | CCOC(=O)N1CCN(C(=O)C[C@@H]2C[C@@]3(C(=O)OC)CCCCC=C3N(CCC3=CCCCC3)C2=O)CC1 | – | inactive
41 | Cc1ccc(-c2nc(=N)sn2Cc2ccccc2)cc1 | -10.9 | –
42 | Fc1cccc(Cc2c(-c3cccc(Cl)c3)nc3ccc(Br)cn23)c1 | -4.21 | –
43 | C/C(=N\NC(=O)Cc1ccc(Br)cc1)c1cccnc1 | -10.3 | –
44 | Nc1nc2c(Br)ccc(Br)c2cc1C(=O)NCCc1ccccc1 | -9.13 | –

Row | SMILES | activity change, negative = inhibition [%] | Potency
45 | CC(=O)Nc1cccc(-c2cc(NC(C)=O)c3ncc(-c4ccccc4)n3c2)c1 | -4.03 | –
46 | C=C(C)C(=O)O[C@H]1C/C(C)=C\C(=O)/C=C(\C)[C@H](O)[C@@H]2OC(=O)C(=C)[C@@H]21 | – | 10 µM (active)
47 | Cc1ccc(CCC(=O)Nc2ncc(Cc3cc(Cl)ccc3Cl)s2)o1 | – | 4.47 µM (active)
48 | CCOC(=O)C1=CC[C@@H](c2ccccc2)N(S(=O)(=O)c2ccc(C)cc2)[C@H]1c1ccc(CC)cc1 | 2.38 | –
49 | Brc1cccc[n+]1Cc1cccc(C[n+]2ccccc2Br)c1 | -8.21 | –
50 | CN(C)c1ccc(/C=C/c2sc3ccccc3[n+]2C)cc1 | 66.9 | –
51 | O=[N+]([O-])c1ccc(F)cc1Oc1nc(-c2cccnc2)nc2ccccc12 | – | 5.01 µM (active)
52 | CC(C)(C)C1CCC(NC(=O)c2cnn3c2NC(=C2CC2)C=C3C(F)F)CC1 (stereo unspecified) | -29.1 | –
53 | COc1ccc(S(=O)(=O)NCCc2c[nH]c3ccccc23)cc1OC | 1.43 | –
54 | CN1CCc2cc3c(cc2[C@H]1[C@@H]1OC(=O)c2c1ccc1c2OCO1)OCO3 | -15.2 | –
55 | O=c1c2ccccc2[nH]c(=S)n1-c1cccc(Cl)c1 | -16.2 | –
56 | C[C@@]12CCC3C(CC[C@@H]4CC(O)CC[C@@]34C)C1CCC2O (stereo partly specified) | 0 | –
57 | COc1cccc(NC(=O)C2(C)CCN2Cc2ccccc2Cl)c1 (stereo unspecified) | -19.1 | –
58 | COc1cc2c(cc1OC)CN(CC(=O)Nc1ccc(F)cc1)CC2 | -9.04 | –
59 | CN1CCN(c2nc3c(c(=O)[nH]c(=O)n3C)n2Cc2cccc3ccccc23)CC1 | -21.5 | –
60 | COc1ccc(S(=O)(=O)N2CCCCC2c2cc(C(=O)NCc3ccc(F)cc3)no2)cc1 (stereo unspecified) | -10.1 | –
61 | Cn1c(=O)[nH]c(=O)c2c1nc(N1CCN(CCO)CC1)n2CCSc1nc2ccccc2s1 | -9.09 | –
62 | O=S1(=O)CC(N2CCN(Cc3ccccc3F)CC2)CN1Cc1cn(Cc2cccc(C(F)(F)F)c2)nn1 (stereo unspecified) | -5.88 | –
63 | Cn1c(NN)nc2sc3c(c2c1=O)CCC3 | -13.9 | –
64 | Cc1cc(C)n2c(NCc3ccccc3)c(CC(C)C)nc2n1 | 18.6 | –
65 | COc1c(Cl)cc(Cl)cc1C(=O)Nc1cccc2cccnc12 | 0.266 | –
66 | CO[C@H]1O[C@@H]2O[C@@]3(C)CC[C@@H]4[C@@H](C)CC[C@@H]([C@H]1C)[C@@]24OO3 | -8.19 | –
